# Results: PubChem BioAssay (NCI)
# Where “and” joins values, the source holds several entries; their conditions need not be identical. Equal values may be shown once. The panel holds about 83,000 compounds, 20% with a hit somewhere; the sample as a whole holds those more often.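 A percent growth of 40 corresponds to 60% growth inhibition; 0 means no net growth; -100 means all cells died. Active threshold: below 10.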 Calls of active or inactive are those of the source.
# Test system: MDA-MB-468 breast
# Assay: NCI-60 one-dose screen, 48 h (100 = growth as untreated, 0 = no growth, -100 = all killed)
# Settings: 10 µM unless noted
row,SMILES,growth
1,CSc1nn(-c2ccccc2)c2ncnc(Oc3ccccc3)c12,88.6% (inactive)
2,COc1cccc2cc(N(C)c3ncnc4ccccc34)ccc12,-7.56% (active)
3,CCn1c(=O)n(C)c2c(=O)n(C)c(=O)n(C)c21,103% (inactive)
4,COc1cccc(-c2cc(-c3cccc(Cl)c3)c(C#N)c(=O)[nH]2)c1,70.1% (inactive)
5,O=C(OCc1ccccc1)c1ccccc1,95% (inactive) and 74.9% (inactive)
6,C/C(Cc1ccc(Cl)cc1)=C(\c1ccc(OCCN2CCCCCC2)cc1)c1ccc(OC(=O)c2ccccc2)cc1,48.1% (inactive)
7,O=C(CN1C(=O)/C(=C\c2ccc(Cl)cc2)SC1=S)Nc1ncc(Cc2ccc(Cl)cc2)s1,108% (inactive)
8,O=C(/C=C/c1cccc(O)c1)c1cccc(-n2cc(-c3ccc(Cl)cc3)[nH]c2=O)c1,37.6% (inactive)
9,COC(=O)/C=C/c1cc(O)c2oc(-c3ccc(O)c(O)c3)c(C(=O)OC)c2c1,26.7% (inactive)
10,COc1ccc(OC)c(Nc2nnc(-c3ccc(O)c(OC)c3)o2)c1,71.7% (inactive)
11,Cc1cc(C)c(N2C(=O)CC(Sc3ccccc3N)C2=O)c(C)c1 (stereo not given),45.6% (inactive)
12,CC(=O)Oc1ccc(C23c4ccccc4C2(OC(C)=O)c2cc(OC(C)=O)ccc23)cc1 (stereo not given),14.8% (inactive)
13,CCn1c2ccccc2c2ccc(C(C)=O)cc21,104% (inactive)
14,O=C(/C(=N/O)S(=O)(=O)c1ccccc1)c1cccs1,101% (inactive)
15,CCCCC1CCc2cccc3c(SCC(=O)N(C)c4ccc(Cl)cc4)cc[n+]1c23 (stereo not given),106% (inactive)
